Rows were chosen to be rich in hits. Some 4.1% of all compounds tested hit in one or more screens of this group.
hgDAF-12 ag: hgDAF-12 agonism, primary luciferase screen | HEK293 GAL4-hgDAF12 UAS-luciferase reporter, agonist luminescence; normalized to butyrate control | activation, % at 6.8 µM | 370,000 compounds, 1.8% hits | AID 687014;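 active = activation above a cutoff set at the mean of all screened compounds plus 3 SD, cut at about 10% in these data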;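 also: 0% = DMSO wells and 100% = sodium butyrate wells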
hcDAF12 agonist: activators of H. contortus DAF-12 nuclear receptor; activation, % at 6.8 µM; 370,000 compounds, 1.4% hits; AID 652067; HEK293 hcDAF-12 lit1-tk-luc reporter, luminescence; 0% DMSO, 100% Δ7-dafachronic acid;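 active = activation above the mean of all tested compounds plus 3 SD, cut at about 5.5% in these data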;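 also: 100% = response to 3 µM Δ7-dafachronic acid high control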
ssDAF-12 act: activates DAF-12 receptor from parasite S. stercoralis. HEK293 ssDAF-12/GRIP1 lit1-tk-luc reporter, luminescence; % of 3 µM dafachronic acid response. activation, % at 6.8 µM. 370,000 compounds, 1% hits. AID 652126;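 active = activation above the mean over all tested compounds plus 3 SD, cut at about 0.9% in these data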;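 also: 0% = DMSO-only wells and 100% = 3 µM delta7-dafachronic acid wells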
DAX1 inh-1: inhibitors of DAX1 repression of SF-1 activated StAR promoter; 370,000 compounds, 1.1% hits; inhibition, % at 6.8 µM; AID 652010; HEK293T StAR-luciferase reporter, SF-1/DAX-1 repression relief;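 active = inhibition above the mean over all tested compounds plus 3 SD, cut at about 3.6% in these data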;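 also: 0% = DAX-1 cells with DMSO and 100% = cells lacking DAX-1 with DMSO; higher inhibition means more luminescence from relief of DAX-1 repression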
DAX1 inh-2: inhibitors of human orphan nuclear receptor DAX1 (NR0B1); P51843; HEK293 Gal4-DAX1 luciferase reporter, luminescence; inhibition, % at 6.75 µM; 340,000 compounds, 0.99% hits; AID 504766;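 active = inhibition above the mean over all tested compounds plus 3 SD, cut at about 4.2% in these data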;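 also: 0% = DAX1-transfected cells with DMSO and 100% = empty-vector control cells with DMSO; inhibition shows as a rise in luminescence from relieved DAX1 repression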
Target sequence (P51843 207-470 limits assumed): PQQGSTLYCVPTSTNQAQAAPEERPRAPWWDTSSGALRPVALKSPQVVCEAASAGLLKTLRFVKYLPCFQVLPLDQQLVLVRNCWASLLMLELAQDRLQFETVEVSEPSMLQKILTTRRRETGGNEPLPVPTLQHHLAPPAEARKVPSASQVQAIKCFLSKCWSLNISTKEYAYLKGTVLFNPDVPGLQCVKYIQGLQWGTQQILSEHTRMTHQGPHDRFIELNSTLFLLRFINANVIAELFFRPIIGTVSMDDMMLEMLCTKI
DAX1 conf: NR0B1 (human) inhibition, confirmation | AID 652134 | HEK293T StAR-promoter luciferase reporter, SF-1/DAX-1 repression | inhibition, % at 6.8 µM | 2,400 compounds, 87% hits | shares compounds with DAX1 inh-1;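 active = inhibition above the average of every tested compound plus 3 SD, cut at about 3.8% in these data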;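 also: 0% = DAX-1 cells with DMSO and 100% = no DAX-1 control cells with DMSO; active compounds raise luminescence by relieving repression of the StAR reporter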
SF1 mutant ctr: counter-screen for DAX1 inhibitors: nonselective inhibitors with SF-1 AF2 mutant; shares compounds with DAX1 inh-1; HEK293 StAR-luciferase, luminescence; inhibition, % at 6.8 µM; 2,400 compounds, 78% hits; AID 652136;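 active = inhibition above the mean of all tested compounds plus 3 SD, cut at about 3% in these data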;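 also: 0% = DAX-1 transfected cells with DMSO and 100% = cells without DAX-1 with DMSO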
LXRb hcDAF ctr: activates human LXR-beta, counter-screen for hcDAF-12 agonists; 3,400 tested, under 10 active; HEK293 Gal4-LXR tk-luc reporter, luminescence, 24 h; normalized: DMSO 0%, positive control 100%; shares compounds with hcDAF12 agonist; activation, % at 6.8 µM;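 active = mean percent activation of the reporter above a cutoff set as the average over tested compounds plus their standard deviation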
Target sequence (P55055 whole entry, looked up, the tested form may be a part): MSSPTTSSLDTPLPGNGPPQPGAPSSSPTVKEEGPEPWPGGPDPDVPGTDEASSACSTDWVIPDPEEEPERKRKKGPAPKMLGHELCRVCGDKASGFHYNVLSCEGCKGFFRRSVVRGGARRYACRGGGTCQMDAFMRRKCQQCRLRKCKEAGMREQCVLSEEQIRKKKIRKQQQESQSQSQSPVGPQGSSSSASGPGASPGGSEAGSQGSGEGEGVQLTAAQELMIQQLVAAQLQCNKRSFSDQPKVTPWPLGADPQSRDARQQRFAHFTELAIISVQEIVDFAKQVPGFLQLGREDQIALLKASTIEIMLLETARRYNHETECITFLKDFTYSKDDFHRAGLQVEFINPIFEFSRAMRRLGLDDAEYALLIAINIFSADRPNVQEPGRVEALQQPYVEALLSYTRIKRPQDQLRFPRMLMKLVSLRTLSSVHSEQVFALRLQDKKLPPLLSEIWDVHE
hcDAF12 ag: confirmation of H. contortus DAF-12 agonists | shares compounds with hcDAF12 agonist | 3,400 compounds, 61% hits | AID 743032 | HEK293 hcDAF-12 lit1-tk-luc reporter, luminescence; % of Δ7-dafachronic acid response | activation, % at 6.8 µM;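 active = mean activation across triplicate tests above the threshold derived from the earlier primary screen, cut at about 5.5% in these data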;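 also: 0% = DMSO only wells and 100% = 3 µM Δ7-dafachronic acid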
hgDAF12 conf: confirmation of H. glycines DAF-12 agonists; shares compounds with hgDAF-12 ag; HEK293 GAL4-hgDAF12 luciferase reporter, agonist mode; percent of butyrate response; activation, % at 6.8 µM; 3,300 compounds, 80% hits; AID 743050;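 active = mean activation over triplicate wells above the hit cutoff derived from the earlier primary screen, cut at about 11% in these data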;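 also: 0% = DMSO low control and 100% = 2 mM sodium butyrate high control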
LXRb DAF12 ctr: LXR-beta agonism as DAF-12 counter-screen; shares compounds with hgDAF-12 ag; HEK293 Gal4-LXR luciferase reporter, 24 h; activation, % at 6.8 µM; 3,300 tested, under 10 active; AID 743051;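 active = mean activation of the triplicate above a set limit carried over from the primary screen, none filed active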
* marks the source's active call; other numbers are inactive results; . = no result given.

SMILES	hgDAF-12 ag	hcDAF12 agonist	ssDAF-12 act	DAX1 inh-1	DAX1 inh-2	DAX1 conf	SF1 mutant ctr	LXRb hcDAF ctr	hcDAF12 ag	hgDAF12 conf	LXRb DAF12 ctr
COC(=O)C(CN)CN1C(=O)c2ccccc2C1=O (stereo unspecified)	-0.4	-2.2	-1.2	-0.1	.	.	.	.	.	.	.
Clc1ccc(OCCSc2ncccn2)c(Br)c1	20.7*	6.4*	1.8*	5.5*	4.4*	15.5*	8.1*	.	.	22.4*	0.8
CNc1nc(N2CCc3ccccc32)ncc1F	14.8*	5.8*	0.5	5.1*	4.0	10.5*	5.0*	.	.	14.8*	0.8
O=C(Nc1ccc2c(c1)OCCO2)c1ccc2ccccc2n1	20.5*	21.0*	2.7*	10.0*	3.1	12.7*	8.2*	1.7	15.5*	22.2*	1.3
O=C(Nc1cnc2ccccc2c1)c1ccncc1	13.8*	4.6	-0.5	5.5*	1.1	10.6*	7.5*	.	.	14.1*	0.7
CCOc1ccc2nc(NC(=S)NCc3ccccc3)sc2c1	-0.3	0.1	-1.4	0.0	-0.3	.	.	.	.	.	.
O=C(N/N=C/c1cc2c(cc1[N+](=O)[O-])OCO2)c1ccc2c(c1)OCO2	-0.4	-0.3	-1.1	-0.1	0.3	.	.	.	.	.	.
Cc1ccnc(NC(=O)c2ccc3c(c2)OCO3)c1	18.2*	6.3*	-0.8	4.9*	-1.4	7.0*	3.7*	.	.	11.0*	0.7
O=C(CSc1nnc(-c2cccnc2)o1)Nc1ccccc1F	13.6*	3.2	0.4	8.4*	0.9	10.9*	4.4*	.	.	11.8*	0.6
CC(=O)NC12CC3CC(C1)CC(C(=O)OCC(=O)c1cc(C)n(C)c1C)(C3)C2	16.4*	6.7*	-0.2	9.8*	1.5	11.4*	7.1*	1.4	6.2*	13.6*	0.7
COc1ccc(NC(=O)/C=C/c2ccc(F)cc2)cn1	5.7	0.0	-1.2	0.9	-0.2	.	.	.	.	.	.
Cc1csc(NC(=O)c2oc3ccccc3c2C)n1	18.6*	18.3*	2.1*	13.7*	1.7	13.4*	8.0*	2.1	18.1*	17.1*	1.5
O[C@H](COc1cccc(C(F)(F)F)c1)CN1CCC(C(O)(c2ccccc2)c2ccccc2)CC1	1.0	-2.1	-1.3	-0.8	.	.	.	.	.	.	.
CC1=C(C(=O)OC(C)(C)C)C(c2ccco2)C(C#N)=C(N)O1 (stereo unspecified)	-1.4	-0.8	-1.9	0.0	1.1	.	.	.	.	.	.
COc1cc(Cl)cc(/C=C/c2ccc3ccccc3n2)c1OC(C)=O	20.9*	3.9	-0.3	5.1*	0.4	10.8*	5.3*	.	.	12.8*	0.7
CC1CCCC(C)N1C(=O)CSc1nnc(-c2cccs2)o1 (stereo unspecified)	18.0*	5.2	-0.1	4.7*	1.9	10.9*	8.0*	.	.	17.2*	0.7
CCOc1ccccc1C(=O)Nc1ccccc1O	0.5	0.7	-1.0	-0.9	-1.4	.	.	.	.	.	.
CCCn1c(=O)c2c(nc(Br)n2CCC)n(C)c1=O	-2.3	-0.2	-0.7	-0.4	-0.7	.	.	.	.	.	.
C#CCN(C)S(=O)(=O)c1ccc(N2CCCC2)cc1Br	1.2	-1.8	-1.8	-1.4	.	.	.	.	.	.	.
CC1Oc2ccccc2C=C1/C=N/Nc1ccc(C(=O)O)cc1 (stereo unspecified)	14.5*	6.9*	0.9*	6.3*	-1.1	19.0*	9.3*	1.9	14.8*	14.3*	0.9
COc1ccc2c(-c3cc4ccc(OCc5ccc(F)cc5)cc4oc3=O)cc(=O)oc2c1	0.8	-0.2	-1.6	-0.1	-0.7	.	.	.	.	.	.
Cc1ccc2nc(-c3cccnc3)oc2c1	7.8	4.5	-0.5	0.7	1.8	.	.	.	.	.	.
CN[C@H]1C[C@H]2c3[nH]c4c(-c5ccccc5)cccc4c3CCN2C[C@H]1[C@H](C)O	-2.3	-1.1	-1.0	-1.4	.	.	.	.	.	.	.
CC1=CCC(C(=O)O)C(C(=O)Nc2ccc(-c3nc4ccc(C)cc4s3)cc2)C1 (stereo unspecified)	13.5*	6.7*	1.9*	6.1*	0.1	1.7	1.0	0.5	3.2	5.4	0.4
CC(OC(=O)c1ccc2c(c1)OCCO2)C(=O)c1ccccc1 (stereo unspecified)	14.4*	7.3*	0.8	11.8*	4.9*	10.6*	6.8*	1.7	7.8*	16.0*	1.0
SMILES	hgDAF-12 ag	hcDAF12 agonist	ssDAF-12 act	DAX1 inh-1	DAX1 inh-2	DAX1 conf	SF1 mutant ctr	LXRb hcDAF ctr	hcDAF12 ag	hgDAF12 conf	LXRb DAF12 ctr
CN(C(=O)COC(=O)CSc1ccc(C(N)=O)cc1[N+](=O)[O-])C1CCCCC1	1.0	-1.5	-1.5	0.0	0.9	.	.	.	.	.	.
CC(C)Cc1nnc(NC(=O)c2ccc3c(c2)OCCO3)s1	15.3*	5.8*	0.2	8.1*	0.5	14.7*	7.1*	.	.	13.4*	0.8
O=C(NCc1ccccc1Cl)c1ccc(CSc2nc3ccncc3[nH]2)cc1	-1.8	-2.8	-1.4	-1.0	-1.1	.	.	.	.	.	.
Cc1cccc(C(=O)Nc2ccc(NC(=O)c3cccc(C)c3)cc2)c1	-0.3	0.6	-1.9	-0.9	-1.3	.	.	.	.	.	.
O=C(O)c1ccc(/C=N/Nc2ccc(F)cc2F)cc1	21.3*	9.8*	2.5*	12.4*	-1.1	20.2*	5.5*	.	.	21.2*	1.0
Cc1ccc(/C=N/Nc2ccc(C(=O)O)cc2)o1	16.2*	6.3*	0.6	4.6*	3.3	8.4*	6.6*	.	.	12.8*	0.4
COc1ccc(NC(=O)c2ccc3c(c2)N(C)CCS3)cc1	23.9*	5.4	0.8	7.3*	0.9	12.0*	7.5*	.	.	18.9*	0.8
O=C(Nc1nsc(-c2ccccc2)n1)c1cccs1	14.7*	2.9	0.5	4.5*	-0.3	7.9*	4.5*	.	.	15.8*	0.9
N/C(=N\OC(=O)c1ccccc1Cl)c1ccncc1	14.2*	6.2*	0.5	5.6*	-0.2	6.8*	5.3*	.	.	13.2*	0.8
N#C/C(=C/c1ccco1)c1nc2ccccc2s1	16.0*	19.7*	4.0*	4.8*	1.7	12.0*	7.7*	1.4	14.3*	21.8*	0.9

Assay outcomes: PubChem, The Scripps Research Institute Molecular Screening Center
